Reference: PubChem BioAssay AID588397 (National Center for Advancing Translational Sciences (NCATS), 2011)
Hit rate of the full screen: of about 1,300 compounds, about 1,000 (77%) were called active. Another 7% or so got no clear call; they are omitted. Calls come from the whole dose curve; as a rule, active = well fitted inhibition curve with a large enough effect; inconclusive = small, poorly fitted or top-dose-only effect; inactive = no such curve, though single readings can be large or run the other way. The set was probably picked from earlier hits. This is one part of the list.

test: qHTS of small molecules that selectively kill Giardia lamblia: Hit Validation.;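 note: viability measured as ATP content by luminescence so killing lowers signal; trophozoites exposed to compounds for 48 h anaerobically at 37 °C; nearly all actives have a fitted effect of over 65% in size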; settings: Giardia lamblia trophozoite viability, dose-response; series mostly up to 38.3 µM
How it was run: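 Viability, read as ATP luminescence: trophozoites at 100 cells/well, compound added, 48 hrs anaerobic at 37 deg C, then 15-30 min room-temperature development before reading.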
Potency is the fitted concentration of half-maximal effect.

| SMILES | Potency |
| --- | --- |
| CCOC(=O)C1=C(C)N=c2s/c(=C/c3cccc([N+](=O)[O-])c3O)c(=O)n2C1c1ccc(OC)cc1OC (stereo not drawn) | 1.83 µM (active) |
| CCN(CC)S(=O)(=O)c1ccc(N2CCCC2)c(NC(=O)c2ccc([N+](=O)[O-])o2)c1 | 1.45 µM (active) |
| Cn1cc([N+](=O)[O-])c(C(=O)Nc2sc3c(c2C#N)CCC3)n1 | 2.31 µM (active) |
| Cc1cccc(-n2nc([N+](=O)[O-])c(=NC3CCN(Cc4ccccc4)CC3)n2O)c1 | 0.729 µM (active) |
| COc1ccccc1C1OC2=C(Nc3ccc([N+](=O)[O-])cc3N2)C1=O (stereo not drawn) | 3.65 µM (active) |
| NC(=O)CCCn1c(C(=O)c2cc(Cl)c(N)c(Cl)c2)c2ccc([N+](=O)[O-])cc2[n+]1[O-] | 5.16 µM (active) |
| COc1ccc(-c2nc3ccccc3n2OCC(=O)O)cc1 | 5.79 µM (active) |
| Nc1ccc(-c2cnc(-c3ccc(N)cc3)nc2)cc1 | 4.1 µM (active) |
| O=C1CSC(c2ccc(F)cc2)N1c1c(F)cccc1F (stereo not drawn) | inactive |
| CN(C)C(=O)C[n+]1ccc(C(N)=O)cc1 | inactive |
| O=C(Nc1cccnc1)c1ccc([N+](=O)[O-])o1 | 1.3 µM (active) |
| CCC1CCCCN1C(=O)c1ccc([N+](=O)[O-])o1 (stereo not drawn) | 1.83 µM (active) |
| COC(=O)c1ccc(Cn2cc(C(F)(F)F)cc([N+](=O)[O-])c2=O)cc1 | 4.1 µM (active) |
| C[C@H](CO)N1C[C@H](C)[C@H](CN(C)C(=O)Nc2ccc(C(F)(F)F)cc2)Oc2c(NC(=O)c3ccncc3)cccc2C1=O | inactive |
| CCc1ccc(C(=O)/C=C/c2ccc([N+](=O)[O-])o2)cc1 | 1.3 µM (active) |
| COc1ccc(CCN=c2c([N+](=O)[O-])nn(-c3cccc(C)c3)n2O)cc1OC | 5.16 µM (active) |
| CCN(CC)CCOC(=O)c1ccc(N/C=C(/C#N)c2nc(-c3cc4ccccc4oc3=O)cs2)cc1 | 0.516 µM (active) |
| Cc1ccccc1OCC(=O)N/N=C/c1ccc([N+](=O)[O-])o1 | 0.516 µM (active) |
| COC(=O)Nc1nc2ccc(C(=O)c3cccs3)cc2[nH]1 | 0.23 µM (active) |
| CCN1/C(=C\c2ccc3ccccc3[n+]2CC)Sc2cc(C)ccc21 | inactive |
| O=C(Nc1ccccc1N1CCOCC1)c1ccc([N+](=O)[O-])o1 | 1.3 µM (active) |
| Cc1ccc(/C=C/C(=O)NCC2COc3ccccc3O2)o1 (stereo not drawn) | inactive |
| CCOC(=O)C1=C(C)N=c2s/c(=C\c3ccc(O)c([N+](=O)[O-])c3)c(=O)n2C1c1ccccc1OC (stereo not drawn) | 2.05 µM (active) |
| Cc1cc(C(=O)COc2cccnc2[N+](=O)[O-])c(C)n1Cc1cccs1 | 1.03 µM (active) |

| SMILES | Potency |
| --- | --- |
| COC(=O)c1ccccc1NC(=O)N1c2ccccc2Sc2ccccc21 | 0.918 µM (active) |
| O=C(Nc1nnc(SCC(=O)N2CCOCC2)s1)c1ccccc1 | 5.16 µM (active) |
| O=[N+]([O-])c1nn(-c2ccc3c(c2)OCCO3)n(O)c1=NC1CCCC1 | 3.65 µM (active) |
| N=NC(=O)c1ccccc1Nc1c(O)[nH]c2ccccc12 | 1.03 µM (active) |
| COc1ccc2nc(C)cc(N/N=C/c3cccc(OC)c3O)c2c1 | 0.918 µM (active) |
| Cc1oc2cc([N+](=O)[O-])c(O)c([N+](=O)[O-])c2c1C(=O)c1ccc(Cl)cc1 | 2.59 µM (active) |
| COc1ccc(NC(=O)CCCn2nc(C)c3c(C)n(-c4ccccc4)nc3c2=O)cc1OC | inactive |
| COc1cc(/C=C(\NC(=O)c2ccccc2)C(=O)NCCO)c([N+](=O)[O-])cc1OC | inactive |
| Cc1ccc(CN=c2c([N+](=O)[O-])nn(-c3ccc4c(c3)OCCO4)n2O)cc1 | 3.65 µM (active) |
| c1ccc(-c2cn3nc(-c4ccccc4)sc3n2)cc1 | 0.918 µM (active) |
| O=C(CSc1ccsc1[N+](=O)[O-])NCc1ccccc1 | 1.16 µM (active) |
| Cc1ccccc1C(=O)N/N=C/c1ccc([N+](=O)[O-])s1 | 1.45 µM (active) |
| Cc1c[nH]c(=O)c([N+](=O)[O-])c1 | 8.18 µM (active) |
| O=C(O)C1CCN(c2ccccc2[N+](=O)[O-])CC1 | 5.79 µM (active) |
| O=c1c(-c2cccc([N+](=O)[O-])c2)[n+]([O-])c2ccccc2n1O | 5.16 µM (active) |
| CCOC(=O)Cn1c(=NC(=O)c2ccc([N+](=O)[O-])s2)sc2ccccc21 | 1.83 µM (active) |
| Cc1ccc(S(=O)(=O)N2CCN(C(=O)COc3ccc(C)nc3[N+](=O)[O-])CC2)c(C)c1 | 4.1 µM (active) |
| O=C(NNC(=O)c1ccncc1)Nc1cccc([N+](=O)[O-])c1 | inactive |
| Fc1cc2[nH]cnc2cc1Cl | inactive |
| N#Cc1ccccc1S(=O)(=O)N1CCN(C(=O)c2cn(-c3ccccc3)nc2-c2cccnc2)CC1 | 6.5 µM (active) |
| CSC1SCC2C(=O)N(C)C(C(C)C)C(=O)OCC(NC(=O)c3cnc4ccccc4n3)C(=O)NC(C)C(=O)N(C)C1C(=O)N(C)C(C(C)C)C(=O)OCC(NC(=O)c1cnc3ccccc3n1)C(=O)NC(C)C(=O)N2C (stereo not drawn) | 0.206 µM (active) |
| CCc1cccc(N=c2c([N+](=O)[O-])nn(-c3ccc4c(c3)OCCO4)n2O)c1 | 0.818 µM (active) |
| Cc1ccc(-c2csc(NC(=O)c3ccc([N+](=O)[O-])o3)n2)cc1 | 1.63 µM (active) |
| CCNc1nc(NCC)nc(-n2nc(C)cc2C)n1 | inactive |

| SMILES | Potency |
| --- | --- |
| Cc1c[n+]([O-])ccc1[N+](=O)[O-] | 1.3 µM (active) |
| O=C(N/N=C/c1ccc([N+](=O)[O-])o1)c1cn(-c2ccccc2)nc1-c1ccc(F)cc1 | 0.516 µM (active) |
| Cc1ncc([N+](=O)[O-])n1CCOC(=O)c1ccc(Br)cc1 | 1.16 µM (active) |
| CN(C)c1nc(=Nc2cccc(Cl)c2)ss1 | 11.6 µM (active) |
| Cc1ncc([N+](=O)[O-])n1CCOC(=O)NC(NCc1ccccc1Cl)C(Cl)(Cl)Cl (stereo not drawn) | 0.146 µM (active) |
| CC(Oc1cccnc1[N+](=O)[O-])C(=O)Nc1cccc(Cl)c1 (stereo not drawn) | 3.65 µM (active) |
| O=C(Nc1ccc2cn[nH]c2c1)c1ccc(S(=O)(=O)N2CCOCC2)cc1 | inactive |
| Cc1ccc(-c2nc3ncccc3o2)cc1NC(=O)c1ccc([N+](=O)[O-])o1 | 0.918 µM (active) |
| CCCCCC(=O)N/N=C/c1ccc([N+](=O)[O-])o1 | 0.579 µM (active) |
| Cn1nc([N+](=O)[O-])nc1N1CCOCC1 | 0.326 µM (active) |
| CC(=O)c1cc(N2CCOCC2)ccc1[N+](=O)[O-] | 1.83 µM (active) |
| COc1cc2c(cc1OC)CN(C(=O)c1ccc([N+](=O)[O-])o1)CC2 | 2.05 µM (active) |
| O=C(Nc1cccc(NC(=O)c2ccccc2Cl)c1)c1ccc([N+](=O)[O-])o1 | 0.41 µM (active) |
| O=C(NCc1cccnc1)c1ccc([N+](=O)[O-])o1 | 1.16 µM (active) |
| Cc1cc(C)n(S(=O)(=O)c2ccccc2[N+](=O)[O-])n1 | 1.83 µM (active) |
| Cc1nc2c(nc1C)C(=O)c1ccccc1C2=O | 3.26 µM (active) |
| COc1ccc2cc(-c3cc(C(=O)OCC(=O)Nc4c(C)n(C)n(-c5ccccc5)c4=O)c4ccccc4n3)ccc2c1 | 0.41 µM (active) |
| COc1ccc(NS(=O)(=O)c2ccc3oc4ccccc4c3c2)cn1 | inactive |
| CCNc1nc(NCC)nc(N/N=C/c2ccc([N+](=O)[O-])o2)n1 | 2.59 µM (active) |
| O=Nc1c2ccc[nH]c-2c2ccc([N+](=O)[O-])cc12 | 1.03 µM (active) |
| O=C(c1ccco1)N1CCN(c2c([N+](=O)[O-])nn(-c3ccc(Cl)cc3)[n+]2[O-])CC1 | 0.918 µM (active) |
| O=C(CSc1ccsc1[N+](=O)[O-])NCCc1ccccc1 | 0.818 µM (active) |
| N/C(=N\c1nc2ccccc2o1)NC(=O)C(Cc1ccccc1)N1C(=O)c2ccccc2C1=O (stereo not drawn) | 1.83 µM (active) |
| CC1CCN(c2c([N+](=O)[O-])nn(-c3ccc4c(c3)OCCO4)[n+]2[O-])CC1 | 1.03 µM (active) |

| SMILES | Potency |
| --- | --- |
| O=[N+]([O-])c1cccn2cc(-c3ccc(Br)cc3)nc12 | 0.729 µM (active) |
| O=c1cc(-c2ccccc2)[nH]c2cc(Cl)ccc12 | inactive |
| O=C(N/N=C/c1ccc([N+](=O)[O-])o1)c1sc2ccccc2c1Cl | 1.3 µM (active) |
| NCCCn1c(C(=O)c2cc(Cl)c(N)c(Cl)c2)c2ccc([N+](=O)[O-])cc2[n+]1[O-] | 1.63 µM (active) |
| CN=C1C=C/C(=N/N=c2\ccn(O)cc2C)C=C1C | 1.45 µM (active) |
| CN(C)c1ccc(N=Nc2ccccc2C(=O)OCC(=O)N2CCCC2)cc1 | 1.45 µM (active) |
| O=C(NCCc1ccccc1)c1ccc(CS(=O)(=O)c2ccc(Cl)cc2)o1 | inactive |
| O=[N+]([O-])c1ccc(NCc2ccccc2N2CCC(CO)CC2)nc1 | 1.45 µM (active) |
| O=C(Nc1cccc2ccccc12)C12CC3CC(C1)CC(n1cnc([N+](=O)[O-])n1)(C3)C2 | 3.65 µM (active) |
| N#C/C(=C\c1ccc(O)c([N+](=O)[O-])c1)c1nc2ccccc2s1 | 1.83 µM (active) |
| CC(C)(C)n1nc(-c2ccc(Cl)cc2)c2c(N)ncnc21 | 14.5 µM (active) |
| CCOc1cc(C=O)ccc1OCCn1c([N+](=O)[O-])cnc1C | 0.65 µM (active) |
| Cc1cccc(CCN=c2c([N+](=O)[O-])nn(-c3ccccc3)n2O)c1 | 2.9 µM (active) |
| COc1ccc(-n2nc([N+](=O)[O-])c(=NCCC3=CCCCC3)n2O)cc1 | 4.1 µM (active) |
| COc1ccc2c3n([n+]([O-])c2c1)CCN=C3c1ccc(C)cc1 | 0.365 µM (active) |
| CN1C(=O)/C(=C/c2ccc(O)c([N+](=O)[O-])c2)NC1=S | 3.26 µM (active) |
| O=C(Nc1nc2cc3c(cc2s1)OCCO3)c1ccc([N+](=O)[O-])o1 | 0.579 µM (active) |
| O=[N+]([O-])c1cccc(COc2ccccc2CN2CCCC2)c1 | inactive |
| COc1ccc2oc(=Nc3ccccc3)c(-c3nc4ccccc4[nH]3)cc2c1 | 4.1 µM (active) |
| Cc1cc(C)cc(OCC(=O)N/N=C/c2ccc([N+](=O)[O-])o2)c1 | 0.579 µM (active) |
| Cc1cc(NC(=O)c2ccc(C(C)(C)C)cc2)no1 | 6.5 µM (active) |
